Data on two sequences can be found in paper PMC7862700, “An all-to-all approach to the identification of sequence-specific readers for epigenetic DNA modifications on cytosine”.

Holding throughout (test): DAPPL (digital affinity profiling via proximity ligation, sequencing); 10 mM Tris-HCl pH 7.5, 50 mM NaCl, 1 mM DTT, 4% glycerol, room temperature, 30 min; GST-TFs on glutathione beads, 16-mer random dsDNA library, 0.1% formaldehyde crosslink after washing; high values mean tight binding
Common to all, as to details: protein: recombinant; tags: N-terminal GST; dsDNA, one strand shown

One test has as its target T1, EHF (Homo sapiens, UniProt Q9NZC4 1-300).
T1 sequence: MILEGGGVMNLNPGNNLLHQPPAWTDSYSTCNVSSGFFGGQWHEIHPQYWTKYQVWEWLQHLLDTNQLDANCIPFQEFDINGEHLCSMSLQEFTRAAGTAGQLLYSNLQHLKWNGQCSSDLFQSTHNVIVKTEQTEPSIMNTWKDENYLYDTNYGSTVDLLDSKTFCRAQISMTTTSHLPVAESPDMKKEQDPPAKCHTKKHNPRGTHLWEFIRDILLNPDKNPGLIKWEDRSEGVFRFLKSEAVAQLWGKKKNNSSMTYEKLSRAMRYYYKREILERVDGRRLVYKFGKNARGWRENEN
The procedure, abridged: (§1)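 Each value of binding signal is a hexamer's read frequency for a factor divided by the same hexamer's frequency in the tag-only sample. Barcoded, bead-captured GST fusions of human transcription factors made in yeast were pooled with that sample and incubated with 200 nmole of a random double-stranded 16-mer DNA library in Tris/NaCl/DTT/glycerol buffer at room temperature for 30 min. Washing, 0.1% formaldehyde crosslinking, proximity ligation, PCR and Illumina NextSeq500 sequencing followed.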

A further test deals with T2, SPIC (Homo sapiens, UniProt Q8N5J4 1-248).
T2 sequence: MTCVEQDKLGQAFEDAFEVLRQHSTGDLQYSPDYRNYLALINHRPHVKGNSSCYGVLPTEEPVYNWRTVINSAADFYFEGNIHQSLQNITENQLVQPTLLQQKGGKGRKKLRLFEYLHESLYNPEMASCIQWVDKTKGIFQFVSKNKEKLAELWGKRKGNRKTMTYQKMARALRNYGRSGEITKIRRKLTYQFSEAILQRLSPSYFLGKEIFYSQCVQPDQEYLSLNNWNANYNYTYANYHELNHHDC
The procedure, abridged:
as §1

The target of another test is ELF4 (Homo sapiens, UniProt Q99607 1-663). The procedure, abridged:
as §1

For another test, the target named is T3, ELF3 (Homo sapiens, UniProt P78545 1-371).
T3 sequence: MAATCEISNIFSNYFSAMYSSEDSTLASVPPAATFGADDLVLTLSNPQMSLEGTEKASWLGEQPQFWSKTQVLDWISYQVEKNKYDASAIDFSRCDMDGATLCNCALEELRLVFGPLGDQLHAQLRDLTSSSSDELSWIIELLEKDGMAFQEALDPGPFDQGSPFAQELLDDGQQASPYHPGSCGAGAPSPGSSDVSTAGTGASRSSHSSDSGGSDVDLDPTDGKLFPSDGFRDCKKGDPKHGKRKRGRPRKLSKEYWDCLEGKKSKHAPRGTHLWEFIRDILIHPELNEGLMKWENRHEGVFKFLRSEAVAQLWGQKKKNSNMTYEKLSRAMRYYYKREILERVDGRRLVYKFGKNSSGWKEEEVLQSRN
The procedure, abridged: as §1

The target of the next test is ETV1 (Homo sapiens, UniProt P50549 1-477). The procedure, abridged: as §1
The next test concerns the target T4, ERF (Homo sapiens, UniProt P50548 1-548).
T4 sequence: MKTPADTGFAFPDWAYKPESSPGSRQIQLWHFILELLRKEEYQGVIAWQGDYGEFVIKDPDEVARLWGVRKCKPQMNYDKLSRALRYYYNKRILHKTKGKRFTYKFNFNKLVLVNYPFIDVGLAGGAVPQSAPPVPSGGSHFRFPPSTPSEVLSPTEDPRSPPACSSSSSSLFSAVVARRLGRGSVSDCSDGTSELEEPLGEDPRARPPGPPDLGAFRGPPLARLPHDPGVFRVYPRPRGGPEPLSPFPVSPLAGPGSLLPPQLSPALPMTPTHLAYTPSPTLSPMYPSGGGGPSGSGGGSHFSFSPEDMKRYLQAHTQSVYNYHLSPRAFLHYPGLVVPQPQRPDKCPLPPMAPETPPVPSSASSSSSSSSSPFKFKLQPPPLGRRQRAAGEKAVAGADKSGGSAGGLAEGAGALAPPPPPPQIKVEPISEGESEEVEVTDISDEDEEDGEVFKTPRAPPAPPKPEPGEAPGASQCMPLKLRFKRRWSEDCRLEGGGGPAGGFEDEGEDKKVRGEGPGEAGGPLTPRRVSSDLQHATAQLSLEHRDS
The procedure, abridged:
as §1

For another test, the target named is T5, ETV7 (Homo sapiens, UniProt Q9Y603 1-341).
T5 sequence: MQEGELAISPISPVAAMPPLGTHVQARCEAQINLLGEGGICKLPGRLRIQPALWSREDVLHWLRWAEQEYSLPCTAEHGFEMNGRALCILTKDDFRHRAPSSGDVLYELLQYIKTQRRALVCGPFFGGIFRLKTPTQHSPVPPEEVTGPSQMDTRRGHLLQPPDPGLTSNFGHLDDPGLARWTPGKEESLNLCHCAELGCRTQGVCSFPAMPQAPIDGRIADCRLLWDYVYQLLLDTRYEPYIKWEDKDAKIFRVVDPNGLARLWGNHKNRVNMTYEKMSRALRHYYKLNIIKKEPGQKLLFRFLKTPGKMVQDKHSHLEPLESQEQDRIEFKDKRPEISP
The procedure, abridged: as §1

The target of another test is T6, GABPA (Homo sapiens, UniProt Q06546 1-454).
T6 sequence: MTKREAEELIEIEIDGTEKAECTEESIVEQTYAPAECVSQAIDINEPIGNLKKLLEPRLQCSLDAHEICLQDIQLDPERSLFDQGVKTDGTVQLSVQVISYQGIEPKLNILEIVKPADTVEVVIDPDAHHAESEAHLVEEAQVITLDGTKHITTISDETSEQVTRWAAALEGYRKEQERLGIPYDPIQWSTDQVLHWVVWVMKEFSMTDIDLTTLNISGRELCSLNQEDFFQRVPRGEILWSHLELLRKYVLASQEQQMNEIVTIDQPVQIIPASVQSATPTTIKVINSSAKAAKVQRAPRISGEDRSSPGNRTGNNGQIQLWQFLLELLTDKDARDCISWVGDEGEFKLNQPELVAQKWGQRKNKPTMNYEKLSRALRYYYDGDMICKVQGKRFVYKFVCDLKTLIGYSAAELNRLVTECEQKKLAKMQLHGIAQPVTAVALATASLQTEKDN
The procedure, abridged: as §1

Another test addresses T7, ERG (Homo sapiens, UniProt P11308 1-479).
T7 sequence: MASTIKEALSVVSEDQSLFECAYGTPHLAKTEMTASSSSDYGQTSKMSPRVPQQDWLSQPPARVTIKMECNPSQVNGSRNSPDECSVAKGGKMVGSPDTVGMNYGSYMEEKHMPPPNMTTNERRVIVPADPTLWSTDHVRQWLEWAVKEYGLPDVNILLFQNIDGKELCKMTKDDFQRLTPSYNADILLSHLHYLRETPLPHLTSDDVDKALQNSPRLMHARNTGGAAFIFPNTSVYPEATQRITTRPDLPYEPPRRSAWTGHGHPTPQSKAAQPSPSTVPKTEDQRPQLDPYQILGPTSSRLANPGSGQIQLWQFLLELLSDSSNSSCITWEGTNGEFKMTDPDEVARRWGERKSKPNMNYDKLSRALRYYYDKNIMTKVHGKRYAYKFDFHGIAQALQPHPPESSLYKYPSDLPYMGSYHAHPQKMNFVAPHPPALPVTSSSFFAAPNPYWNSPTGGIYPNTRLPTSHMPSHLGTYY
The procedure, abridged: as §1

In a further test the target is ELF1 (Homo sapiens, UniProt P32519 1-619). The procedure, abridged: as §1
A further test addresses T8, ETV3L (Homo sapiens, UniProt Q6ZN32 1-361).
T8 sequence: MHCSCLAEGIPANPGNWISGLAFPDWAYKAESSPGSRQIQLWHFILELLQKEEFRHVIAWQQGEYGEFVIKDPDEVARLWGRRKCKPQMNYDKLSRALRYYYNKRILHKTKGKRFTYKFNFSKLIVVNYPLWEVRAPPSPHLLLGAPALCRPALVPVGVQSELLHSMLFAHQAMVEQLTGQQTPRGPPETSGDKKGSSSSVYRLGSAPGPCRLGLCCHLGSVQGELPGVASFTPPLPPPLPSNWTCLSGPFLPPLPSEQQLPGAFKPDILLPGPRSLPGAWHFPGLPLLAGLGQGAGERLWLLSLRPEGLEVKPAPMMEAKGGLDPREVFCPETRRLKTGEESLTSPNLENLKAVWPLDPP
The procedure, abridged:
as §1

Another test deals with T9, ETS2 (Homo sapiens, UniProt P15036 1-469).
T9 sequence: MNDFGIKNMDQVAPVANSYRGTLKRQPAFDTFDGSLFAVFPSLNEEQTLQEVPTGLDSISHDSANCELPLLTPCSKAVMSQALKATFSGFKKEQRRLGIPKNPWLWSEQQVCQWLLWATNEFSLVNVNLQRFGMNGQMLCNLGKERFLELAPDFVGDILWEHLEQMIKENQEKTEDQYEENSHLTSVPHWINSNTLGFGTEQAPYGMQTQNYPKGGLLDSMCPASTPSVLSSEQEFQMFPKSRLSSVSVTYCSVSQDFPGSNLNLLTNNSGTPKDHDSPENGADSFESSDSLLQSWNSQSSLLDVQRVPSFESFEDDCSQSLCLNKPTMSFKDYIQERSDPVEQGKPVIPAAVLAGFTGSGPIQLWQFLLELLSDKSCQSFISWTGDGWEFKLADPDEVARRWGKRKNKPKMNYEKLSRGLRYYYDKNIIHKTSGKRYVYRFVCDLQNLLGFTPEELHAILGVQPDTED
The procedure, abridged: as §1

The target in another test is T10, ETV3 (Homo sapiens, UniProt P41162-2 1-143).
T10 sequence: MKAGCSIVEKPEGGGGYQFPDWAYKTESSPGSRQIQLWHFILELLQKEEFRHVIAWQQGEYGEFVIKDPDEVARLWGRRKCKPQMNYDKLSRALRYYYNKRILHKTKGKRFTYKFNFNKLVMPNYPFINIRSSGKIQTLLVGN
The procedure, abridged:
as §1

Chain of ETV1 (P50549 whole entry): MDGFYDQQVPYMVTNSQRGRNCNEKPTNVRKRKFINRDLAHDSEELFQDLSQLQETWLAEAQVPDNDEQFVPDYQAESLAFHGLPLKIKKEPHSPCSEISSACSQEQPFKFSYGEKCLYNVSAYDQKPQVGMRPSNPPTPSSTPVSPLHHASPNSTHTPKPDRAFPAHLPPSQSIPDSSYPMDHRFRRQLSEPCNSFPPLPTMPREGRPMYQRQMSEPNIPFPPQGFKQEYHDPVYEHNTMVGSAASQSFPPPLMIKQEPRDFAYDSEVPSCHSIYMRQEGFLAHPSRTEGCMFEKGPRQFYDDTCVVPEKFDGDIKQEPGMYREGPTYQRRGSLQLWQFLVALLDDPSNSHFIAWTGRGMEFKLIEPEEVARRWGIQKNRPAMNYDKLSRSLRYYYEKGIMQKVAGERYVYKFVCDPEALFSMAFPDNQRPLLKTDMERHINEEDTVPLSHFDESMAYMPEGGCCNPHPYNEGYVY
Chain of ELF4 (Q99607 whole entry): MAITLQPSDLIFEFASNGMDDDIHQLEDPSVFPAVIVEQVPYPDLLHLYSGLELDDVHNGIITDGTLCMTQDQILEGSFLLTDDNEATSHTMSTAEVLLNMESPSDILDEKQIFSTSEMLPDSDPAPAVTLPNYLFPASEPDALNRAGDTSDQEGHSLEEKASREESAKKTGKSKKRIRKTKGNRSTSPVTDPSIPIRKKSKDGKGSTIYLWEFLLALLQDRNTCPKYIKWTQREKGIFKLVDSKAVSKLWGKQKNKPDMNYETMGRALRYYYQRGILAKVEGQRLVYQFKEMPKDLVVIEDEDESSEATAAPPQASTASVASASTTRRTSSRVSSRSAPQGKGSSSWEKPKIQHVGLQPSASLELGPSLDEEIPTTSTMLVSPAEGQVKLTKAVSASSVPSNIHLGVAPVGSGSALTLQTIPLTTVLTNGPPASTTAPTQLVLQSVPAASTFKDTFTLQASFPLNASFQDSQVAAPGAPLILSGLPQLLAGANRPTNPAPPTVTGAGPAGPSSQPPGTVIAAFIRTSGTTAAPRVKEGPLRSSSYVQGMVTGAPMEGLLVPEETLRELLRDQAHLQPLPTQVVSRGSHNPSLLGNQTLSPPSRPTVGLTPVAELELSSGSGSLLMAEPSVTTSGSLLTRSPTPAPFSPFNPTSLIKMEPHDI
Chain of ELF1 (P32519 whole entry): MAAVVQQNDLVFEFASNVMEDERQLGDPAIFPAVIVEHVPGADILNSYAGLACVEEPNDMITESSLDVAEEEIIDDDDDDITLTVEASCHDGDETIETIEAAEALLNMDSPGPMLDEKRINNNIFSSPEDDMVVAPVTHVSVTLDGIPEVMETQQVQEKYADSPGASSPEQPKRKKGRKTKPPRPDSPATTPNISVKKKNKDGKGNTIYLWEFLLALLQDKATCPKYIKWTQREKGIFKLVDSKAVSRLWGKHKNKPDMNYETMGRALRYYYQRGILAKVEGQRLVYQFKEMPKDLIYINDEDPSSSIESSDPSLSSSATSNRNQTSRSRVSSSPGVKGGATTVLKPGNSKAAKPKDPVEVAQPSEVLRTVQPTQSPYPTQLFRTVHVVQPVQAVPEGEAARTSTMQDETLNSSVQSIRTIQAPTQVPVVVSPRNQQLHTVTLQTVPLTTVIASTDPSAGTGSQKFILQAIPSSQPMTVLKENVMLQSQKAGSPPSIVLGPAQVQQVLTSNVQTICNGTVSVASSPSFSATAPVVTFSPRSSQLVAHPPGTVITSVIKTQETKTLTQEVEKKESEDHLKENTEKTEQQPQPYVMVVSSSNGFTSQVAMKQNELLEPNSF

Turning to AGATCT, the binding signal was 1.04 fold enrichment (6-mer frequency, TF over GST control) in the test with EHF; 1.07 fold enrichment (6-mer frequency, TF over GST control) with SPIC; 1.01 fold enrichment (6-mer frequency, TF over GST control) in the test with ELF4; 1.09 fold enrichment (6-mer frequency, TF over GST control) with ELF3; 1.1 fold enrichment (6-mer frequency, TF over GST control) in the test with ETV1; 1.05 fold enrichment (6-mer frequency, TF over GST control) in the test with ERF. The binding signal in the test with ETV7 is 1.05 fold enrichment (6-mer frequency, TF over GST control).
TCTAGA: the binding signal with GABPA is 1.02 fold enrichment (6-mer frequency, TF over GST control); with ERG it was 1 fold enrichment (6-mer frequency, TF over GST control); with ELF1 it was 1 fold enrichment (6-mer frequency, TF over GST control); in the test with EHF it was 1.11 fold enrichment (6-mer frequency, TF over GST control); with SPIC, 1.05 fold enrichment (6-mer frequency, TF over GST control); in the test with ETV1 it was 1.02 fold enrichment (6-mer frequency, TF over GST control). Further, the binding signal in the test with ERF is 1.03 fold enrichment (6-mer frequency, TF over GST control); with ETV3L, 1.03 fold enrichment (6-mer frequency, TF over GST control); in the test with ETS2, 1.05 fold enrichment (6-mer frequency, TF over GST control); with ETV7, 1.03 fold enrichment (6-mer frequency, TF over GST control); with ETV3 it was 1.04 fold enrichment (6-mer frequency, TF over GST control).
